The values that follow are results of earlier work, collected in PubChem BioAssay AID977611.

A word on the Kd: it is the free concentration of one partner at which half of the binding sites on the other are occupied at equilibrium, for simple one-to-one binding.

In all, about 3,900 compounds went through this assay and about 3,900 (100%) were called active. No cut-off is given here; in the data, nearly all actives have Kd up to about 4200 µM. So high a share suggests a set chosen from earlier hits. The list shows a part of the results. Non-standard residues stand in square brackets, D forms with d. Square brackets hold non-standard residues; d marks the D form. Residues, ends and D or L forms follow the SMILES beside them. Peptide text beside a SMILES is read from it. *: point of attachment. Lys(Me3) = C[N+](C)(C)CCCC[C@H](N)C(=O)O; Orn(CH(NH2)2) = NC(N)NCCC[C@H](N)C(=O)O; For = O=C*

The nature of this data set: PubChem AID 977611. The note with it: PDB protein-ligand complexes, literature Kd.

With `O[C@@H]1[C@H](O)[C@@H](CO[P+](O)(O)O)O[C@H]1n1cnc2c(NC3CCCC3)ncnc21`, the Kd (protein: 2'-deoxynucleoside 5'-phosphate N-hydrolase 1, DNPH1 (RCL), PDB entry 4kxl) was 0.6 µM (active).
Turning to `CN(C)[C@@H](Cc1cnc[nH]1)C(=O)O`, the Kd is, setting by setting: (protein: Histidine-specific methyltransferase EgtD, PDB entry 4pin) 4 µM (active); (protein: Histidine-specific methyltransferase EgtD, PDB entry 4pio) 2 µM (active).
For `C=C1C/C=C/[C@H](OC)[C@H](OC(N)=O)C(=C)C[C@@H](C)[C@@H](O)[C@@H](OC)C[C@H](C)CC2=C(OC)C(=O)C(C)=C(NC1=O)C2=O`, the Kd (protein: ATP-DEPENDENT MOLECULAR CHAPERONE HSP82, PDB entry 4as9) was 16.3 µM (active).
As for `OCc1cn([C@H]2O[C@H](CO)[C@@H](O)[C@H](O)[C@@H]2O)nn1`, under “protein: Concanavalin-A ConA, PDB entry 4pf5”, the Kd was 3.3 µM (active).
Turning to `CCC(=O)O[C@H](CCOCc1ccccc1)[C@@H](C)[C@H](O)[C@@H](C)CCC(=O)[C@H](C)[C@H](OC(C)=O)[C@H](C)/C=C/N(C)C=O`, the Kd (protein: Actin, alpha skeletal muscle, PDB entry 4k42) was 0.285 µM (active).
Regarding `NC1N=C2NN=C(CC(=O)O)C(=O)C2C(=O)N1` (stereo unspecified), the Kd (protein: Dihydropteroate Synthase, PDB entry 4dai) was 0.11 µM (active).
Take `O=C1NC(=O)[C@H](Cc2ccccc2)N1`: the Kd (protein: Mhp1, PDB entry 2JLO) was 54 µM (active).
Turning to `O=C1N=C(Cc2cccc(Br)c2)C(=O)N1`, the Kd (protein: nucleobase-cation-symport-1 family hydantoin transporter Mhp1, PDB entry 4d1c) was 2 µM (active).
For `CCCCCCCCC(=O)c1cc(O)c(O)c(O)c1`, for the setting “protein: Nuclear receptor subfamily 4 group A member 1, PDB entry 4jgv”, the Kd was 0.27 µM (active).
As to `C[C@]12CC(=O)[C@H]3[C@@H](CCC4=CC(=O)CC[C@@]43C)[C@@H]1CC[C@@H]2C(=O)CO`, for the setting “protein: Phospholipase A2 VRV-PL-VIIIa, PDB entry 4qf7”, the Kd is 0.0025 µM (active).
Take H-GALGGAKQAGAV-OH: the Kd (protein: Clumping factor A (ClfA), PDB entry 2vr3) was 10.5 µM (active).
For H-QQHHLGGAKQAGDV-OH, the Kd (protein: FIBRONECTIN-BINDING PROTEIN A, PDB entry 4b60) is 3.7 µM (active).
As to H-FNYESTNPFTAK-OH, under “protein: EH domain-containing protein 1 C-terminal domain, PDB entry 2kff”, the Kd is 245 µM (active).
Regarding H-LESKPYNPFEEEEED-OH, the Kd (protein: C-terminal domain of EH domain-containing protein 1, PDB entry 2ksp) is 57 µM (active).
H-KSAVTTVVNP-OH: the Kd (protein: Integrin beta-1-binding protein 1, PDB entry 4dx9) is 5 µM (active).
Regarding H-FNYESTGPFTAK-OH, the Kd (protein: EH domain-containing protein 1 C-terminal domain, PDB entry 2kfh) is 2400 µM (active).
Take H-FNYESTDPFTAK-OH: where the note is “protein: EH domain-containing protein 1 C-terminal domain, PDB entry 2kfg”, the Kd was 1200 µM (active).
For the compound `COC1=CC=C2CC3C4CC5OCOC5CC4CCN3C[C@H]2[C@@H]1OC` (stereo partly specified), the Kd (protein: Putative regulatory protein, PDB entry 3vw2) is 17.9 µM (active).
Turning to `Cc1cc2c([nH]1)NC(=O)N([C@@H]1O[C@H](CO)[C@@H](O)[C@H]1O)C2`, the Kd (protein: NupC family protein CNT-7C8C, PDB entry 4pd8) is 0.94 µM (active).
Consider `CC[C@H](C)[C@H](NC(=O)[C@H](CC(=O)O)NC(=O)[C@@H](N)CC(=O)O)C(=O)N[C@@H](CO[P+](O)(O)O)C(=O)N[C@@H](CC(C)C)C(=O)N[C@@H](CC(C)C)C(=O)N[C@@H](CCCCN)C(=O)O`, for which the equilibrium dissociation constant (Kd) (protein: human GGA1(Golgi-localizing, ?-adaptin ear homology domain, ARF-interacting) VHS domains, PDB entry 1ujk) was 0.27 µM (active).
Regarding H-DDISLLK-OH, the Kd (protein: human GGA1(Golgi-localizing, ?-adaptin ear homology domain, ARF-interacting) VHS domains, PDB entry 1ujj) was 0.8 µM (active).
In the case of `Cc1nc2ccccc2c(-c2ccc3c(c2)CCCO3)c1[C@H](OC(C)(C)C)C(=O)O`, the Kd (protein: Integrase IN CCD (H171T mutant), PDB entry 4tsx) was 10.3 µM (active).
Regarding `CN(C)Cc1c[nH]c2c(CCCO)cccc12`, where the note is “protein: Phospholipase A2 VRV-PL-VIIIa, PDB entry 4qgd”, the Kd was 0.037 µM (active).
Turning to H-TNEFYA-OH, under “protein: the PDZ Tandem of Syntenin 1, PDB entry 1ybo”, the Kd is 160 µM (active).
As to `C[C@H](N)C(=O)N[C@@H](CO[P+](O)(O)O)C(=O)N[C@@H](CCC(N)=O)C(=O)N[C@@H](CCC(=O)O)C(=O)N[C@@H](Cc1ccc(O)cc1)C(=O)O`, the Kd (protein: Mediator of DNA damage checkpoint protein 1(MDC1/NFBD1), PDB entry 2azm) is 2.2 µM (active).
Take H-DAEFRA-OH: the Kd (protein: 3D6 FAB ANTIBODY, PDB entry 4onf) is 0.0012 µM (active).
Regarding H-TNLYML-OH, the dissociation constant (Kd) (protein: E. coli UDP-N-acetylglucosamine acyltransferase (LpxA), PDB entry 4j09) was 17 µM (active).
For the compound H-TYKFFEQ-OH, the Kd (protein: adaptor protein complex 4 (AP-4) mu4 subunit C-terminal domain D190A mutant, PDB entry 4mdr) was 40.6 µM (active).
In the case of `Oc1ccc(F)cc1O`, the Kd is, setting by setting: (protein: Protocatechuate 3,4-dioxygenase alpha chain 3,4-PCD, PDB entry 4whq) 75 µM (active); (protein: Protocatechuate 3,4-dioxygenase alpha chain 3,4-PCD, PDB entry 4whr) 75 µM (active); (protein: Protocatechuate 3,4-dioxygenase alpha chain 3,4-PCD, PDB entry 4whs) 75 µM (active).
For the compound `CSCC[C@H](NC(=O)[C@@H](N)CC(=O)O)C(=O)N[C@@H](Cc1ccc(O)cc1)C(=O)N[C@@H](C)C(=O)O` (H-DMYA-OH), under “protein: E3 ubiquitin-protein ligase RNF31 HOIP PUB Domain, PDB entry 4p0b”, the Kd is 0.29 µM (active).
In the case of H-MFAAFDYIA-OH, the Kd (protein: 3-phosphoinositide-dependent protein kinase 1 PDK1, PDB entry 4rrv) was 0.04 µM (active).
Take `Cc1ccc(-c2cc3c(NC[P+](O)(O)O)ncnc3s2)cc1`: under “protein: Farnesyl pyrophosphate synthase, human FPPS, PDB entry 4lph”, the dissociation constant (Kd) was 9.2 µM (active).
As for `Cc1ccc(-c2cc3c(NC([P+](O)(O)O)[P+](O)(O)O)ncnc3s2)cc1`, where the note is “protein: Farnesyl pyrophosphate synthase, human FPPS, PDB entry 4lpg”, the equilibrium dissociation constant (Kd) is 55.6 µM (active).
On to `N#Cc1c(Oc2ccc(F)c(NC(=O)Cc3cccc(C(F)(F)F)c3)c2)ccc2nc(NC(=O)C3CC3)sc12`, for which, where the note is “protein: Serine/threonine-protein kinase B-raf, PDB entry 4ksp”, the Kd was 0.0016 µM (active).
`O=C(c1ccccc1Cn1cncn1)N(O)CC[C@@H](c1ccc(Cl)c(Cl)c1)[P+](O)(O)O`: the dissociation constant Kd (protein: 1-DEOXY-D-XYLULOSE 5-PHOSPHATE REDUCTOISOMERASE, PDB entry 3zi0) was 0.04 µM (active).
`O=C(c1ccccc1)N(O)CC[C@@H](c1ccc(Cl)c(Cl)c1)[P+](O)(O)O`: the Kd (protein: 1-DEOXY-D-XYLULOSE 5-PHOSPHATE REDUCTOISOMERASE, PDB entry 3zhx) was 0.21 µM (active).
As to `O=C(c1ccccc1Nc1cccc(C(F)(F)F)c1)N(O)CC[C@@H](c1ccc(Cl)c(Cl)c1)[P+](O)(O)O`, the Kd (protein: 1-DEOXY-D-XYLULOSE 5-PHOSPHATE REDUCTOISOMERASE, PDB entry 3zhz) is 0.09 µM (active).
Regarding `CC(C)C[C@H](NC(=O)[C@H](CC(=O)O)NC(=O)CNC(=O)[C@H](CCCN=C(N)N)NC(=O)CNC(=O)[C@H](Cc1cnc[nH]1)NC=O)C(=O)NCC(=O)N[C@@H](CCCN=C(N)N)C(=O)N[C@@H](CC(C)C)C(=O)N[C@@H](CCCCN)C(=O)N[C@@H](CCCCN)C(N)=O` (For-HGRGDLGRLKK-NH2), the Kd (protein: Integrin alpha V beta 6, PDB entry 4um9) was 0.0085 µM (active).
`CC(C)C[C@H](NC(=O)[C@H](Cc1cnc[nH]1)NC(=O)[C@H](CO)NC(=O)[C@H](CO)NC(=O)[C@H](Cc1cnc[nH]1)NC(=O)[C@H](C)NC(=O)[C@@H](N)CCCN=C(N)N)C(=O)N[C@@H](CCCCN(C)C)C(=O)N[C@@H](CO)C(=O)N[C@@H](CCCCN)C(=O)N[C@@H](CCCCN)C(=O)NCC(=O)N[C@@H](CCC(N)=O)C(=O)N[C@@H](CO)C(=O)N[C@H](C(=O)O)[C@@H](C)O`: where the note is “protein: Tumor suppressor p53-binding protein 1, 53BP1 tandem Tudor domains, PDB entry 2mwo”, the Kd is 20 µM (active).
Regarding `CSCC[C@H](NC(=O)[C@H](CC(C)C)NC(=O)[C@H](CCCCN(C)C)NC(=O)[C@H](CCCCN)NC(=O)[C@H](Cc1cnc[nH]1)NC(=O)[C@H](CCCN=C(N)N)NC(=O)[C@H](CO)NC(=O)[C@@H](NC(=O)[C@@H](N)CO)[C@@H](C)O)C(=O)N[C@@H](Cc1ccccc1)C(=O)N[C@@H](CCCCN)C(=O)N[C@H](C(=O)O)[C@@H](C)O`, the dissociation constant (Kd) (protein: Tumor suppressor p53-binding protein 1, 53BP1 tandem Tudor domains, PDB entry 2mwp) is 0.9 µM (active).
Take `CC(C)C[C@H](NC(=O)[C@@H](NC(=O)[C@H](CCCC[N+](C)(C)C)NC(=O)[C@H](CCCNC(N)N)NC(=O)[C@H](Cc1cnc[nH]1)NC(=O)[C@@H](N)CCCNC(N)N)C(C)C)C(=O)N[C@H](C=O)CCCNC(N)N` (H-[Orn(CH(NH2)2)]H[Orn(CH(NH2)2)][Lys(Me3)]VL[Orn(CH(NH2)2)]-aldehyde): the Kd (protein: Polycomb protein EED residues 77-441, PDB entry 3ij1) is 20 µM (active).
For the compound `CC(C)C[C@H](NC(=O)[C@@H](NC(=O)[C@@H](CCCC[N+](C)(C)C)NC(=O)[C@H](CCCNC(N)N)NC(=O)[C@H](Cc1cnc[nH]1)NC(=O)[C@@H](N)CCCNC(N)N)C(C)C)C(=O)N[C@@H](CCCNC(N)N)C(=O)O`, the Kd (protein: JMJD2A-tudor, PDB entry 2qqs) was 0.4 µM (active).
`CC(C)C[C@H](NC(=O)[C@@H](NC(=O)[C@H](CCCC[N+](C)(C)C)NC(=O)[C@H](CCCNC(N)N)NC(=O)[C@@H](N)Cc1cnc[nH]1)C(C)C)C(=O)N[C@@H](CCCNC(N)N)C(=O)O` (H-H[Orn(CH(NH2)2)][Lys(Me3)]VL[Orn(CH(NH2)2)]-OH): under “protein: Polycomb protein EED, PDB entry 3jpx”, the Kd was 235 µM (active).
